High-throughput results deposited in PubChem BioAssay by several laboratories.
CCHF vOTU inh-1 – CCHFV vOTU protease inhibition; Pep-AMC fluorescence; inhibition, % at 11.5 µM; 370,000 compounds, 0.55% hits; AID 651958; note: 0% = vehicle wells with enzyme and 100% = no enzyme wells
PrPC TRFRET – cell surface PrPC inhibition, primary TR-FRET screen; TR-FRET read-out; inhibition, % at 13.8 µM; 370,000 compounds, 0.43% hits; AID 720596; P04156; in the data active = inhibition above about 24%; note: 0% = median of the test wells and 100% = reference compound wells
PrP UTR inh – suppresses PrP 5' UTR mRNA reporter expression; cell-based PrP 5' UTR mRNA reporter, plate reader; inhibition, % (no concentration beside the values); 340,000 compounds, 0.35% hits; AID 488862; in the data active = inhibition above about 52%; note: 0 = median of the neutral control wells
SARS 3CLpro inh – SARS-CoV 3CLpro protease inhibition | P0C6X7 | 290,000 compounds, 0.14% hits | inhibition, % at 6 µM | recombinant SARS-CoV 3CLpro, quenched FRET peptide cleavage; in the data active = inhibition above about 12%
CCHF vOTU inh-2 – CCHFV vOTU protease inhibition, confirmation. shares compounds with CCHF vOTU inh-1. Recombinant CCHFV vOTU, Pep-AMC fluorescence. inhibition, % at 11.5 µM. 1,900 compounds, 17% hits
Starred values were filed as active, the others as inactive; . = not tested or not shown. Most compounds without a hit are left out; they make up all but 1.3% or so of the library. Cut-off read from the data, not from the text of the source, unless noted: active = inhibition above about 30%; inactive = the rest.

SMILES	CCHF vOTU inh-1	PrPC TRFRET	PrP UTR inh	SARS 3CLpro inh	CCHF vOTU inh-2
CC1(C)CC(=O)C2=C(C1)c1c(ccc3ccccc13)NC2c1ccc(C(=O)O)cc1 (stereo unspecified)	-109	-3	-35	1	.
O=C(CCc1ccccc1)Nc1ccncc1	50*	10	-3	-1	-16
CN(C(=S)Nc1cccnc1)c1ccc(O)cc1	49*	-12	5	-2	-15
Cc1[nH][nH]c(=O)c1C(c1ccc(-c2cccc(C(=O)O)c2)o1)c1c(C)[nH][nH]c1=O	40*	3	-19	3	-14
COc1ccc(CN2C=C3C(=O)C(C)(OC(=O)C4CCCC4)C(=O)C=C3C=C2c2ccsc2)cc1 (stereo unspecified)	9	-14	-21	.	.
CCCCCCN1C[C@H](n2cc(C3CC3)nn2)[C@@H](O)C[C@@H]1c1ccc(C)cc1	38*	-2	.	.	16
CCCn1c(C2CCCN2c2nc(C)cs2)nc2cc(Cl)c(Cl)cc21 (stereo unspecified)	1	11	-18	-9	.
COc1cc(C(=O)NC(C)c2ccc(S(N)(=O)=O)cc2)ccc1OCC(=O)N1CCOCC1 (stereo unspecified)	15	5	-12	-5	.
Cc1ccc(-c2csc(N3CCN(c4cc5c(cc4Cl)nc(C)n5CCN4CCCCC4)CC3)n2)cc1	10	-4	-16	-2	.
Cc1cc(C)c(S(=O)(=O)/N=C2\C=C(NS(=O)(=O)c3ccccc3)C(=O)c3ccccc32)c(C)c1	20	4	-50	12	.
C#CCN1CC(COc2ccccc2)Oc2cccc(Oc3ccc(SC)c(C)c3)c2S1(=O)=O (stereo unspecified)	31*	-1	.	.	-13
CCc1nnc(N/N=C\c2ccc(OC(C)=O)c(OC)c2)n1N	66*	-8	-3	-5	-6
CCN(CC)C(=O)c1cccc(-c2csc(C(O)c3ccc(F)c(F)c3)n2)c1 (stereo unspecified)	30*	20	.	.	8
Cc1ccccc1OCC(=O)N1N=C(C(F)(F)F)CC1(O)C(C)(C)C (stereo unspecified)	33*	1	-5	0	10
CCCCCCCCCCCCN1[C@@H](CC(=O)O)c2cc(F)ccc2S1(=O)=O	32*	-2	-5	.	42*
Cc1nc(SCC(=O)N2CCOCC2)c2c(C)c(C)sc2n1	7	5	-9	-1	.
CCc1cccc2c(C#N)cn(CC(=O)NCCOC)c12	-3	-4	-7	-7	.
Cc1c(C#N)c(O)[nH]c(=O)c1N=Nc1ccc(Cl)c(C(=O)O)c1	31*	-50	-12	-2	-3
CCNC(=O)N1CCN(c2ccc(N3CCN(C(=O)NCC)[C@@H](C)C3)c(C)c2)[C@H](C)C1	35*	-7	.	.	-12
O=C1c2[nH]nc(-c3ccccc3O)c2C(c2ccccc2)N1Cc1ccco1 (stereo unspecified)	-1	0	13	3	.
CCCCCc1c(-c2ccc(Cl)cc2)ncn1CCc1ccccc1OC	37*	11	.	.	8
Cc1cc(OCCCCN2C(=O)NC(C)(C)C2=O)ccc1[N+](=O)[O-]	8	4	4	1	.
CC(C)C[C@@H](COCc1ccc(F)cc1)N1CCN(C(=O)c2cccc(C(F)(F)F)c2)CCC1=O	31*	10	.	.	8
COc1ccc(NS(=O)(=O)c2cc(C(=O)O)ccc2C)cc1	-23	-1	-22	0	.
O=C1NC(=S)SC1=Cc1ccccc1Cl	11	2	-11	.	.
SMILES	CCHF vOTU inh-1	PrPC TRFRET	PrP UTR inh	SARS 3CLpro inh	CCHF vOTU inh-2
CC(C)C[C@@H](CN1CCC[C@@H]1CN1C(=S)NC[C@@H]1Cc1ccc(O)cc1)N1C[C@H](Cc2ccc(O)cc2)N(CCc2ccccc2)C1=S	30*	-12	.	.	-22
O=C(N/N=C/c1c(O)n(CCc2ccccc2)c(=O)[nH]c1=O)c1ccccc1O	32*	3	2	1	-8
Cc1cccc(NC(=S)N/N=C/c2ccc([N+](=O)[O-])s2)c1	35*	-23	0	1	-1
CC(C)c1ccc(NS(=O)(=O)c2ccc(-n3cccn3)cc2)cc1	10	11	-30	6	.
Nc1cc2cccnc2cc1Cl	39*	-8	-20	.	8
CCCCNC(=O)CSc1nc(COc2ccccc2)nc2ccccc12	-2	17	-10	3	.
O=c1[nH]ncc(N/N=C\c2cccnc2)c1Cl	-5	-13	3	-3	.
O=C1C(=O)N(CCCn2ccnc2)C(c2ccc(Br)cc2)/C1=C(\O)c1ccc2c(c1)OCCO2 (stereo unspecified)	23	16	-15	-3	.
CC(=O)c1cnc(Nc2ccccc2)s1	1	-9	-14	0	.
Cc1[nH]cnc1CN1CCc2c(c3ccccc3n2C)C1=O	72*	-2	-13	.	24
CN(C(=S)Nc1ccc(SC(F)F)cc1)c1ccc(O)cc1	30*	-6	-20	6	-29
CCCCCCCCN1C(=O)[C@@H](CC(=O)NCCCCc2ccccc2)C[C@@]2(C(=O)OC)C1=C[C@H](COCc1ccccc1)O[C@@H]2C	23	6	.	.	.
O=C(NCCCN1CCN(c2ccccc2)CC1)C1CCCN(c2ncnc3c2nc2n3CCCCC2)C1 (stereo unspecified)	-15	-4	-14	0	.
O=c1[nH]ncc(N/N=C\c2ccncc2)c1Cl	34*	-12	-6	2	-1
CN(NC(=O)Nc1ccc(Cl)cc1)c1c(Cl)c(Cl)nn1C	-4	2	-14	1	.
Cc1cc(SCCC(=O)O)nc2ccccc12	-1	8	-4	-1	.
CCn1c(C)nc2cc(C(=O)N/N=C/c3ccccc3)ccc21	5	1	-63	3	.
CC(C)C[C@H]1CN([C@@H](Cc2ccc(O)cc2)CN2CCC[C@@H]2CN2C(=S)NC[C@@H]2Cc2ccccc2)C(=S)N1CC1CCCCCC1	9	-2	.	.	.
C(=NN=C(NN=Cc1cccs1)NN=Cc1cccs1)c1cccs1	33*	2	-16	.	2
O=C(COC(=O)/C=C/c1cccc(F)c1)NNC(=O)c1ccccc1	10	-1	-16	-2	.
CCOc1cc(N2CCOCC2)c(OCC)cc1NC(=O)CSc1n[nH]c(N)n1	4	5	-14	2	.
COC(=O)C1=C(C)N(Cc2ccccc2C(F)(F)F)C(=NCc2ccc(C(F)(F)F)cc2)NC1c1cccc(Cl)c1 (stereo unspecified)	36*	9	.	.	-5
COC(=O)C(Cc1ccc(O)cc1)NC(=O)CCc1ccco1 (stereo unspecified)	11	8	-3	-1	.
COc1ccc(NS(=O)(=O)c2ccc(OC)c(N(C)S(=O)(=O)c3ccc(Cl)cc3)c2)cc1	12	13	-29	2	.
O=C(O)CCCNc1cc(N2CCN(C(=O)c3ccco3)CC2)c2noc3c2c1C(=O)c1ccccc1-3	32*	-76	-3	3	81*
CC(=O)N1CC2(CC(=O)OC(C)C)CN(C(C)=O)CC(CC(=O)OC(C)C)(C1)C2=O	6	-3	-27	-2	.
COc1ccccc1Nc1cc2cc(Br)ccc2c(=O)[nH]1	109*	1	-36	.	93*
O=C(O)c1ccccc1O	-2	4	5	-5	.
CC(=O)Nc1ccc2nc(NC(=O)c3cccs3)sc2c1	1	5	-64	-4	.
